High-throughput results as filed in PubChem.
Sampled rows, rich in hits. Any-hit rate of the full collection: about 21%.
DRD3 agonist = D3 dopamine receptor (human) agonism; P35462; D3R DiscoveRx beta-arrestin cells, luminescence, 90 min; max activation, %; 410,000 compounds, 0.58% hits; in the data active = max activation above about 30%; also: 0% is about no effect
Target sequence (P35462 whole entry, looked up): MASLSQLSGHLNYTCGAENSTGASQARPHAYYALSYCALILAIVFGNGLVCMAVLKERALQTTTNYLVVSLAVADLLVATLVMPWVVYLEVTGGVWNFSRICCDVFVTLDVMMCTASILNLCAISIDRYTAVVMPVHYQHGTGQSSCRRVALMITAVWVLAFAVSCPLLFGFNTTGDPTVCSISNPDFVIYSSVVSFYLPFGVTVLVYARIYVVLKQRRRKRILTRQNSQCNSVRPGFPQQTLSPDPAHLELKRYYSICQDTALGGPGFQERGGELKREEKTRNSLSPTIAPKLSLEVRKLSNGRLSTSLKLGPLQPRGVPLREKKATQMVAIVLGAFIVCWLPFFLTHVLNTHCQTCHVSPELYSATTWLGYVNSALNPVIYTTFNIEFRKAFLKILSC
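Cells at 1500/well, incubated overnight, then treated with pinned compounds (dopamine as control) for 90 min at 37 degrees C. DiscoveRx reagent added for 30 - 60 minutes at room temperature; luminescence read.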
IL1B secr inh = blocks inflammasome-driven IL-1 beta release; THP-1 LPS/ATP IL-1B secretion, AlphaLISA, 16 h; stronger effect = lower value; activity change, % at 57.5 µM; 360,000 compounds, 4.7% hits; AID 743279; in the data active = activity change below about -50%; inconclusive = mostly about -30% to -49%; also: % is scaled to controls: 0 for no effect and ±100 for the full control effect
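Secreted IL-1B measured by AlphaLISA bead assay after 16 h compound exposure of THP-1 cells; compounds (final up to 57.5 uM) added 1 h before LPS (250 ng/mL) and ATP (1.25 mM) stimulation; lower signal means less secretion.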
ClpP mod = qHTS Assay for Activators of ClpP | 340,000 compounds, 1.9% hits | ATP-dependent Clp protease proteolytic subunit (Bacillus subtilis (strain 168)), P80244 | Potency, µM (titrated, usually from 57.5 µM), for the others: at the top dose activity change, negative = active | AID 651965, 2013 | purified B. subtilis ClpP, FRET peptide cleavage, 20 min; active = well fitted falling curve with a large enough effect; inconclusive = small, poorly fitted or top-dose-only effect; inactive = no such curve, though single readings can be large or run the other way; also: potency is read from the fitted curve at half-maximal effect; the source files actives as falling curves though it sought activators and does not explain the sign; nearly all actives have a fitted effect of over 65% in size
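Buffer: 100 mM Tris/HCl pH8, 100 mM KCl, 0.05% low protease BSA, 2.5% glycerol, 0.01% Tween-20. ClpP 10 microg/mL final; 20 min RT; delta FRET normalized to ADEP and DMSO controls.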
DT40 TDP1 CPT = DT40-hTDP1 cell growth loss with CPT; chicken DT40 Tdp1-/-;hTDP1 cells + 20 nM CPT, ATP luminescence, 48 h; Potency, µM (series often up to 46.2 µM), without a hit: at the top dose activity change, negative = growth inhibition, usual class: inhibitors; 420,000 compounds, 12% hits; also: potency is read from the fitted curve at half-maximal effect; % is scaled to controls: 0 for no effect and ±100 for the full control effect; nearly all actives have a fitted effect of over 55% in size
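Cell growth measured by CellTiter-Glo luminescence after a minimum 48 h, 37 C compound exposure with 20 nM CPT in Tdp1-knockout DT40 cells stably expressing hTDP1, seeded 400/well; qHTS titration format.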
DT40 TDP1 no CPT = qHTS for Inhibitors of human tyrosyl-DNA phosphodiesterase 1 (TDP1): qHTS in cells in absence of CPT; Potency, µM (top dose mostly 46.2 µM), without a hit: at the highest dose activity change, negative = growth inhibition, actives largely listed as inhibitors; 420,000 compounds, 15% hits; DT40 Tdp1-/- hTDP1 cells, no CPT, ATP luminescence, 48 h; also: potency is read from the fitted curve at half-maximal effect; % is scaled to controls: 0 for no effect and ±100 for the full control effect; nearly all actives have a fitted effect of over 55% in size
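Cells were dispensed at 400 per well, compounds added by pin tool, plates incubated ≥48 hr at 37 °C, then CellTiter-Glo added for 30 min at room temperature before luminescence reading. Line: DT40 Tdp1-/- complemented with hTDP1; camptothecin omitted.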
DRD3 antagonist = D3 dopamine receptor (human) antagonism. P35462. D3R cells, DiscoveRx beta-arrestin luminescence, antagonist mode; stronger effect = lower value. max response, negative = inhibition, %. 360,000 compounds, 2.5% hits; in the data active = max response below about -50%; inconclusive = no clear call, values can overlap the other calls; also: % is scaled to controls: 0 for no effect and ±100 for the full control effect
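Cells expressing the human receptor were seeded at 1500 cells/well, incubated overnight at 37 degrees C in 5% CO2, then exposed to library compounds with dopamine controls for 90 minutes at 37 degrees C before luminescent detection.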
Active calls of the source: *. Unless noted, calls follow the shape of the dose curve; as a rule, active = well fitted inhibition curve with a large enough effect; inconclusive = small, poorly fitted or top-dose-only effect; inactive = flat fitted curve, though single readings scatter.

For COc1ccc(-n2ccnc2SCC(=O)Nc2ccc(F)cc2F)cc1 the results were DRD3 agonist -11, ClpP mod 0%, DT40 TDP1 CPT inconclusive and DT40 TDP1 no CPT -27%.
For COc1cc(OC)c(NC(=O)N2CCc3cc(OC)c(OC)cc3C2CC(=O)O)cc1Cl (stereo unspecified) the results were DRD3 agonist -3, ClpP mod -11%, DT40 TDP1 CPT 15µM* and DT40 TDP1 no CPT 8.2µM*.
For COc1ccc(CNC(=O)c2cc3c(s2)-c2c(C)cccc2OC3)cc1 the results were DRD3 agonist -10, ClpP mod 4%, DT40 TDP1 CPT -8% and DT40 TDP1 no CPT -6%.
NC(=O)CC(NC(=O)Cc1ccc(Br)cc1)c1ccc(NC2CCCCCCC2)c([N+](=O)[O-])c1 (stereo unspecified) was read as DRD3 agonist 1, IL1B secr inh inconclusive, ClpP mod 0%, DT40 TDP1 CPT inconclusive, DT40 TDP1 no CPT inconclusive and DRD3 antagonist inconclusive.
Cc1cc(N2CCCN(C)CC2)nc2cc(Cl)ccc12 was read as DRD3 agonist -48, IL1B secr inh inconclusive, ClpP mod 32µM*, DT40 TDP1 CPT inconclusive, DT40 TDP1 no CPT inconclusive and DRD3 antagonist inconclusive.
C=CCn1c(=O)c2ccc(C(=O)NCc3ccccc3)cc2n(Cc2cccc(Cl)c2)c1=O was read as DRD3 agonist 0, IL1B secr inh -13, ClpP mod 28µM*, DT40 TDP1 CPT inconclusive, DT40 TDP1 no CPT 13µM* and DRD3 antagonist 3.
For Cc1nn2c(N3CCOCC3)c3c(nc2c1-c1ccccc1)CCCC3 the results were DRD3 agonist 10, IL1B secr inh -18, ClpP mod 0%, DT40 TDP1 CPT inconclusive, DT40 TDP1 no CPT inconclusive and DRD3 antagonist 9.
CCCN1CCN(CCCNC(=O)c2cc3c(s2)-c2c(C)cccc2OC3)CC1 was read as DRD3 agonist -10, IL1B secr inh -14, ClpP mod 4%, DT40 TDP1 CPT 23µM*, DT40 TDP1 no CPT 26µM* and DRD3 antagonist inconclusive.
Screening CSc1ncc(CN2CCC(C(=O)Nc3cccc(-c4cscn4)c3)CC2)cn1 returned DRD3 agonist -3, IL1B secr inh inconclusive, ClpP mod -3%, DT40 TDP1 CPT inconclusive, DT40 TDP1 no CPT inconclusive and DRD3 antagonist -9.
COc1ccc(NC(=O)CSc2cn(CCNC(=O)c3ccc(OC)cc3)c3ccccc23)cc1 was read as DRD3 agonist 6, ClpP mod 0%, DT40 TDP1 CPT inconclusive and DT40 TDP1 no CPT 26µM*.
Screening O=C(/C=C/c1ccc(NC(=O)c2ccccc2-c2ccccc2C(=O)O)cc1)c1ccccc1 returned DRD3 agonist 0, IL1B secr inh -62*, ClpP mod -6%, DT40 TDP1 CPT -19%, DT40 TDP1 no CPT inconclusive and DRD3 antagonist -3.
Screening O=C(Nc1cccc2c1CCCC2)c1cc(C2CCCCN2S(=O)(=O)c2cccs2)on1 (stereo unspecified) returned DRD3 agonist 0, IL1B secr inh 20, ClpP mod -9%, DT40 TDP1 CPT 16µM*, DT40 TDP1 no CPT 23µM* and DRD3 antagonist 6.
